According to PMC7862700, “An all-to-all approach to the identification of sequence-specific readers for epigenetic DNA modifications on cytosine”:

Experiments:
Experiment in all cases: DAPPL (digital affinity profiling via proximity ligation, sequencing); 10 mM Tris-HCl pH 7.5, 50 mM NaCl, 1 mM DTT, 4% glycerol, room temperature, 30 min; GST-TFs on glutathione beads, 16-mer random dsDNA library, 0.1% formaldehyde crosslink after washing; high values mean tight binding
Settings in all cases: protein: recombinant; tags: N-terminal GST; dsDNA, one strand shown
[1] = target: T1, FLI1 (Homo sapiens, UniProt Q01543 1-452)
T1 sequence: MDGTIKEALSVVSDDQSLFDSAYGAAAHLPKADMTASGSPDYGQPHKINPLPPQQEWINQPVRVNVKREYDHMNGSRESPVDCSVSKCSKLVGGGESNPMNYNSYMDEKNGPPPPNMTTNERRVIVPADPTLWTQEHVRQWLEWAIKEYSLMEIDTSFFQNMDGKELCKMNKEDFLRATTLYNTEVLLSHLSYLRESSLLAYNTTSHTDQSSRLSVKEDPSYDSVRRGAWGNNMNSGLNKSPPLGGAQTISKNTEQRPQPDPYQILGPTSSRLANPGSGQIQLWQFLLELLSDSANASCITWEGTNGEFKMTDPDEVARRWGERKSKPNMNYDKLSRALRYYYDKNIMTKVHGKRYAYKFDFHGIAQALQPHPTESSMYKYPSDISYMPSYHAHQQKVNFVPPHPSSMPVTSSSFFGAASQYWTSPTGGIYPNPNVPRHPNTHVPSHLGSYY
In short: (§1)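 GST fusions of human transcription factors were expressed in yeast and captured with glutathione beads. Once given DNA barcodes and pooled alongside a tag-only sample, they were incubated for 30 min at room temperature with 200 nmole of a random double-stranded 16-mer DNA library in Tris/NaCl/DTT/glycerol buffer, then washed, crosslinked (0.1% formaldehyde), proximity-ligated, PCR-amplified and sequenced on an Illumina NextSeq500. The binding signal of each hexamer is its read frequency for a factor divided by its frequency for the tag-only sample.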

[2] = target: T2, ELK1 (Homo sapiens, UniProt P19419 1-428)
T2 sequence: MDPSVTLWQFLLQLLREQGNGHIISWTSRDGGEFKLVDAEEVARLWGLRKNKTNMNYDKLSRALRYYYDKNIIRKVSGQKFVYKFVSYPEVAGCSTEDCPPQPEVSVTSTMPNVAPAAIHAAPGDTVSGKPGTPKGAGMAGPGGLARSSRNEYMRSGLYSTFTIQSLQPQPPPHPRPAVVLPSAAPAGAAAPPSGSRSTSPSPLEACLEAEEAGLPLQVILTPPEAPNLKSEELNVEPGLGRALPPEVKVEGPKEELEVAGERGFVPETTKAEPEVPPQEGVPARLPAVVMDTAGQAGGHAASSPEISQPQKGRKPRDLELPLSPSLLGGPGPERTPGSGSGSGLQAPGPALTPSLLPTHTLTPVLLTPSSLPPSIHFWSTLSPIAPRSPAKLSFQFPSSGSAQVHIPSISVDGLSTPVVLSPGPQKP
In short: as §1

[3] = target: T3, GABPA (Homo sapiens, UniProt Q06546 1-454)
T3 sequence: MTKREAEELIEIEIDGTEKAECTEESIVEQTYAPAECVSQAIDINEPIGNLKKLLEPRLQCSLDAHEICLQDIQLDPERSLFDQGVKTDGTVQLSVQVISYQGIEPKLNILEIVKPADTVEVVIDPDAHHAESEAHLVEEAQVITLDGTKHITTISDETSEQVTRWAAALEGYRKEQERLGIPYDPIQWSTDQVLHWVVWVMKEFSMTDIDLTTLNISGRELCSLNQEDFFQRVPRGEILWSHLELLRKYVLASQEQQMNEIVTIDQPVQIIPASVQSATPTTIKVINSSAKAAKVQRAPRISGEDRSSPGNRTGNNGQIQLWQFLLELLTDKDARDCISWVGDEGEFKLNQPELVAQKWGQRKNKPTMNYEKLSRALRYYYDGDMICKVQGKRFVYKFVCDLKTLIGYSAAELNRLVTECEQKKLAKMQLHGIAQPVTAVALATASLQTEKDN
In short: as §1

[4] = target: T4, ERG (Homo sapiens, UniProt P11308 1-479)
T4 sequence: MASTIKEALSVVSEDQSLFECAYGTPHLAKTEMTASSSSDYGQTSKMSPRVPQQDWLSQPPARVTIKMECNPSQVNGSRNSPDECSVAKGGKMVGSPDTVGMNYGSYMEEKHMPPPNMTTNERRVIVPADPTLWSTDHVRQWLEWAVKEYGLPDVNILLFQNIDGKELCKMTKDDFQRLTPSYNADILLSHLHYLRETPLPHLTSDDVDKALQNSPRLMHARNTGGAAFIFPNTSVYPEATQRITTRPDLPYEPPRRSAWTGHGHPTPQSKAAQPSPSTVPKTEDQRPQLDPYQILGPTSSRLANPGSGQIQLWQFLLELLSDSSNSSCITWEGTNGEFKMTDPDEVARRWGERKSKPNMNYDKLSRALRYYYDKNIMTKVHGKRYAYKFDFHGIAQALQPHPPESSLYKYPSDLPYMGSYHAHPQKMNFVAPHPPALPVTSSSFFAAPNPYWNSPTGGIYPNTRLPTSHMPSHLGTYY
In short: as §1

[5] = target: ELF1 (Homo sapiens, UniProt P32519 1-619)
Sequence of ELF1 (P32519 whole entry): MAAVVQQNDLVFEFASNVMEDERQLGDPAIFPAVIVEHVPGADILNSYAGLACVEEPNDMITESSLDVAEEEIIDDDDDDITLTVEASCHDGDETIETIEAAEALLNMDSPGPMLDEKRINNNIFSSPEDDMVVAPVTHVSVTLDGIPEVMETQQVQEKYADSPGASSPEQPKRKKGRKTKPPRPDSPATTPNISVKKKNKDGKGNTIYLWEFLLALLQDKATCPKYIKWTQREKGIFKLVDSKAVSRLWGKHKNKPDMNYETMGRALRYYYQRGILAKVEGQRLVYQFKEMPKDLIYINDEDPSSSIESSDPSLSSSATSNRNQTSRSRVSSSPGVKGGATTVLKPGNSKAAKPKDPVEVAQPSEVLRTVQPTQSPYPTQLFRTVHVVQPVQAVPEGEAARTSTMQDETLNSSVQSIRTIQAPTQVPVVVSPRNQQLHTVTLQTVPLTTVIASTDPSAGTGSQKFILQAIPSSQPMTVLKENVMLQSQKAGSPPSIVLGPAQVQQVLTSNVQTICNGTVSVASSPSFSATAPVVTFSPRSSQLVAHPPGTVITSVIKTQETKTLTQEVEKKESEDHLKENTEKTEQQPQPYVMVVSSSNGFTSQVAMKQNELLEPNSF
In short: as §1

[6] = target: T5, EHF (Homo sapiens, UniProt Q9NZC4 1-300)
T5 sequence: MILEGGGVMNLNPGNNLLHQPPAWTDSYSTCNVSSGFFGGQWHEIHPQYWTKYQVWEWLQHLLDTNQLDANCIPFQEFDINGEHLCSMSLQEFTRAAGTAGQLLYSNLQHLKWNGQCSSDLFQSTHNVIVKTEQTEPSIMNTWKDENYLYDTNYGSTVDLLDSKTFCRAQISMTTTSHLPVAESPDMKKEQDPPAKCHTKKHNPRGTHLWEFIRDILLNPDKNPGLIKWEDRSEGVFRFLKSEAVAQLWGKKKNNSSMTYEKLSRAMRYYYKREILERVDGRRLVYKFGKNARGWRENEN
In short: as §1

[7] = target: SPI1 (Homo sapiens, UniProt P17947 1-270)
In short: as §1

[8] = target: SPIB (Homo sapiens, UniProt Q01892 1-262)
Sequence of SPIB (Q01892 whole entry): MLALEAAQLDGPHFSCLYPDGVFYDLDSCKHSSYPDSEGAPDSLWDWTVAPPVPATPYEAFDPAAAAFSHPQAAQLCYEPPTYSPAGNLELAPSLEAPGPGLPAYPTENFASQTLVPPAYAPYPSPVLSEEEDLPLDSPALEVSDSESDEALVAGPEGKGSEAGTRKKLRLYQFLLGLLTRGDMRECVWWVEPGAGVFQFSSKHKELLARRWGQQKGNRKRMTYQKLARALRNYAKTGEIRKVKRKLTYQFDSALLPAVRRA
In short: as §1

[9] = target: T6, ELK3 (Homo sapiens, UniProt P41970 1-407)
T6 sequence: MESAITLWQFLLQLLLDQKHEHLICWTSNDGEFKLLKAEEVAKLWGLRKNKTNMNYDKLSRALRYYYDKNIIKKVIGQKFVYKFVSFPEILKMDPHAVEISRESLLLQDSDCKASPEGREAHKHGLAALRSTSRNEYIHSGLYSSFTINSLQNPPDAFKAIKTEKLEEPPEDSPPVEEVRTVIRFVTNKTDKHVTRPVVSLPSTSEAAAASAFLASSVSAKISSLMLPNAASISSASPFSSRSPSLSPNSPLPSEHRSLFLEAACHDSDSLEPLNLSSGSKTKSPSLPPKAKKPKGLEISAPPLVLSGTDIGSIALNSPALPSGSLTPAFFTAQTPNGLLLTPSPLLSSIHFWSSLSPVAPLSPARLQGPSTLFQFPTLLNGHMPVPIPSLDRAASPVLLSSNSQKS
In short: as §1

Row | Sequence | binding signal [1] | binding signal [2] | binding signal [3] | binding signal [4] | binding signal [5] | binding signal [6] | binding signal [7] | binding signal [8] | binding signal [9]
1 | GCATTT | 1.38 fold enrichment (6-mer frequency, TF over GST control) | 1.38 fold enrichment (6-mer frequency, TF over GST control) | 1.36 fold enrichment (6-mer frequency, TF over GST control) | 1.3 fold enrichment (6-mer frequency, TF over GST control) | 1.33 fold enrichment (6-mer frequency, TF over GST control) | 1.37 fold enrichment (6-mer frequency, TF over GST control) | 1.58 fold enrichment (6-mer frequency, TF over GST control) | 1.38 fold enrichment (6-mer frequency, TF over GST control) | 1.4 fold enrichment (6-mer frequency, TF over GST control)
2 | TTATGC | 1.34 fold enrichment (6-mer frequency, TF over GST control) | 1.34 fold enrichment (6-mer frequency, TF over GST control) | 1.22 fold enrichment (6-mer frequency, TF over GST control) | 1.31 fold enrichment (6-mer frequency, TF over GST control) | 1.15 fold enrichment (6-mer frequency, TF over GST control) | 1.43 fold enrichment (6-mer frequency, TF over GST control) | 1.34 fold enrichment (6-mer frequency, TF over GST control) | 1.26 fold enrichment (6-mer frequency, TF over GST control) | 1.16 fold enrichment (6-mer frequency, TF over GST control)
3 | AATGCG | 1.24 fold enrichment (6-mer frequency, TF over GST control) | 1.27 fold enrichment (6-mer frequency, TF over GST control) | 1.27 fold enrichment (6-mer frequency, TF over GST control) | 1.23 fold enrichment (6-mer frequency, TF over GST control) | 1.21 fold enrichment (6-mer frequency, TF over GST control) | 1.32 fold enrichment (6-mer frequency, TF over GST control) | 1.58 fold enrichment (6-mer frequency, TF over GST control) | 1.31 fold enrichment (6-mer frequency, TF over GST control) | 1.29 fold enrichment (6-mer frequency, TF over GST control)
